Data published in the supplement of paper PMC10849652.
Targets with a hit are over-represented here; the source holds about 8,800 in all. About 0.5% of all pairs of compound and target were hits.

How the values were obtained:
Experiment in all cases: log2 fold change, soluble protein after heating vs DMSO (PISA); higher = thermal stabilisation; K562 lysate, 10 uM; active = over 0.2 and 3.5 SD of the protein, either way, in both replicates (recomputed)
erlotinib = compound: C#Cc1cccc(Nc2ncnc3cc(OCCOC)c(OCCOC)cc23)c1 [erlotinib]
Procedure, shortened: (§1)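 The values are log-two fold changes in thermal stability compared with solvent controls and come from duplicates. They were obtained by TMTpro 16plex LC-MS/MS, with channel sums equalised, on the supernatant after 21,000xg for 90 min. That supernatant came from crude K562 extract at 1 mg/mL protein treated with 10 μM compound for 30 min, heated for 3 min across 48°C-58°C, pooled and brought to 0.5% NP-40 at 4°C.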

[1] = compound: C/C(=N\NC(=O)C1=CC(=CC=C1)S(=O)(=O)N2CCOCC2)/C3=C(C=CC(=C3)Cl)O
Procedure, shortened: as §1

[2] = compound: C1=CC(=CC=C1C2=NC3=C(N2)C=C(C=C3)C(=O)N)OC4=CC=C(C=C4)Cl
Procedure, shortened: as §1

[3] = compound: C1=CC2=C(C=CC(=C2)/C=C\3/C(=O)NC(=NCC4=CC=CS4)S3)N=C1
Procedure, shortened: as §1

[4] = compound: C1=CC2=NC=CN=C2C=C1/C=C/3\C(=O)NC(=O)S3
Procedure, shortened: as §1

[5] = compound: C1=CC=C(C=C1)C2=NC(=C(N2)C3=CC=NC=C3)C4=CC(=C(C=C4)Cl)O
Procedure, shortened: as §1

[6] = compound: C1=CC=C2C(=C1)C3=NNC4=CC=CC(=C43)C2=O
Procedure, shortened: as §1

[7] = compound: C1CCN(C1)C(=O)NC2=CC=CC(=C2)NC3=NC=C(C(=N3)NCCC4=CN=CN4)Br
Procedure, shortened: as §1

[8] = compound: C1CN(CCC1(CC2=CC=C(C=C2)Cl)N)C3=NC=NC4=C3C=CN4
Procedure, shortened: as §1

IRAK-1-4 Inhibitor I = compound: C1COCCN1CCN2C3=CC=CC=C3N=C2NC(=O)C4=CC(=CC=C4)[N+](=O)[O-] [IRAK-1-4 Inhibitor I]
Procedure, shortened: as §1

ibrutinib = compound: C=CC(=O)N1CCC[C@@H](n2nc(-c3ccc(Oc4ccccc4)cc3)c3c(N)ncnc32)C1 [ibrutinib]
Procedure, shortened: as §1

[9] = compound: CC(=O)c1cnc2ccc(-c3cc(Cl)c(O)c(Cl)c3)nc2c1N[C@H]1CC[C@H](CN(C)C)CC1
Procedure, shortened: as §1

ralimetinib = compound: CC(C)(C)Cn1c(N)nc2ccc(-c3[nH]c(C(C)(C)C)nc3-c3ccc(F)cc3)nc21 [ralimetinib]
Procedure, shortened: as §1

[10] = compound: CC(C)(O)CC(=O)NCCn1ccc2ncnc(Nc3ccc(Oc4cccc(C(F)(F)F)c4)c(Cl)c3)c21
Procedure, shortened: as §1

[11] = compound: CC(C)C1=C2N=C(C=C(N2N=C1)NCC3=CC=CC=C3)NCCCCCCN
Procedure, shortened: as §1

[12] = compound: CC1=C(C(CC(=O)N1)C2=CC=C(C=C2)C(F)(F)F)C(=O)NC3=C(C=C4C(=C3)C=NN4)F
Procedure, shortened: as §1

[13] = compound: CC1=C(C2=C(C=C1)C(=O)C3=CC=CC=C3N2CCCN)C
Procedure, shortened: as §1

[14] = compound: CC1=C(C=C(C=C1)NC(=O)C2=CC(=CC=C2)C(C)(C)C#N)NC3=CC4=C(C=C3)N=CN(C4=O)C
Procedure, shortened: as §1

[15] = compound: CC1=C(C=C(C=C1)NC(=O)C2=CC(=CC=C2)N(C)C)NC(=O)C3=CC=C(C=C3)O
Procedure, shortened: as §1

[16] = compound: CC1=CC=C(C=C1)SC2=C3C=C(SC3=CN=C2)C(=O)N
Procedure, shortened: as §1

Measured: log2 fold change

EIF1 (UniProt P41567)
Chain of UniProt P41567 (P41567 whole entry, looked up): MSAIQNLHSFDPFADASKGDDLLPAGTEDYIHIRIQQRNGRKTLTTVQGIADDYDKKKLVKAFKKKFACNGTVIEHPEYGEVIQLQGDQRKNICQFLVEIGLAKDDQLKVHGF
inactive: erlotinib -0.006 | [1] -0.022 | [2] 0.063 | [3] -0.031 | [4] -0.004 | [5] 0.044 | [6] 0.011 | [7] -0.027 | [8] -0.023 | IRAK-1-4 Inhibitor I 0.02 | ibrutinib 0.026 | [9] 0.015 | ralimetinib -0.016 | [10] 0.011 | [11] 0 | [12] -0.114 | [13] 0.059 | [14] 0.045 | [15] -0.043 | [16] -0.037

EP400 isoform 5 (UniProt Q96L91)
inactive: erlotinib 0.045 | [1] 0.01 | [2] -0.007 | [3] -0.023 | [4] -0.042 | [5] -0.003 | [6] -0.074 | [7] -0.027 | [8] -0.023 | IRAK-1-4 Inhibitor I -0.005 | ibrutinib -0.061 | [9] -0.018 | ralimetinib 0.02 | [10] -0.033 | [11] -0.027 | [12] 0.047 | [13] -0.014 | [14] 0.016 | [15] 0.035 | [16] 0.041

FARSA (UniProt Q9Y285)
inactive: erlotinib 0.045 | [1] -0.001 | [2] -0.054 | [3] 0.009 | [4] 0 | [5] 0.119 | [6] -0.005 | [7] 0.009 | [8] -0.023 | IRAK-1-4 Inhibitor I -0.018 | ibrutinib -0.006 | [9] -0.02 | ralimetinib 0.048 | [10] 0.025 | [11] 0.06 | [12] -0.014 | [13] -0.063 | [14] 0.055 | [15] 0 | [16] 0.006

FLT4 (UniProt P35916)
inactive: erlotinib 0.047 | [1] 0.036 | [2] 0.038 | [3] 0.039 | [4] 0.075 | [5] 0.046 | [6] 0.044 | [7] -0.097 | [8] 0.087 | IRAK-1-4 Inhibitor I -0.029 | ibrutinib 0.062 | [9] 0.064 | ralimetinib 0.012 | [10] -0.005 | [11] -0.057 | [13] 0.038 | [15] -0.019 | [16] 0.005

FYCO1 isoform 4 (UniProt Q9BQS8)
inactive: erlotinib 0.029 | [1] 0.026 | [2] 0.014 | [3] -0.01 | [4] -0.019 | [5] -0.006 | [6] -0.016 | [7] -0.013 | [8] 0.009 | IRAK-1-4 Inhibitor I 0 | ibrutinib -0.012 | [9] -0.015 | ralimetinib 0.021 | [10] -0.026 | [11] 0 | [12] 0.029 | [13] -0.019 | [14] -0.003 | [15] -0.028 | [16] 0

EAPP (UniProt Q56P03)
Chain of UniProt Q56P03 (Q56P03 whole entry, looked up): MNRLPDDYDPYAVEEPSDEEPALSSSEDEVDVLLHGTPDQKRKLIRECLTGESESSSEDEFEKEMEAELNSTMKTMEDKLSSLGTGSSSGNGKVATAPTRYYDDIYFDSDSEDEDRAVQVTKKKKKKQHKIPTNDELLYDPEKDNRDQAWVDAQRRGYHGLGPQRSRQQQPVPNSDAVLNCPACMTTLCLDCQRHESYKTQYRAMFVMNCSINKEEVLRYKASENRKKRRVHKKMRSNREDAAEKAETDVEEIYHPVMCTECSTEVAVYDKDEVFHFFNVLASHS
active: [1] 0.349
inactive: erlotinib 0.012 | [2] 0.018 | [3] 0.098 | [4] 0.073 | [5] 0.011 | [6] -0.094 | [7] 0.024 | [8] 0.103 | IRAK-1-4 Inhibitor I -0.014 | ibrutinib -0.105 | [9] 0.025 | ralimetinib -0.1 | [10] -0.059 | [11] -0.035 | [12] 0.037 | [13] -0.037 | [14] -0.015 | [15] 0.052 | [16] -0.042

EPB41, A0A2R8Y6D0
inactive: erlotinib 0.134 | [1] 0.064 | [2] -0.187 | [3] -0.012 | [4] -0.004 | [5] 0.066 | [6] -0.004 | [7] -0.042 | [8] 0.054 | IRAK-1-4 Inhibitor I -0.071 | ibrutinib 0.04 | [9] 0.007 | ralimetinib 0.171 | [10] 0.094 | [11] -0.061 | [12] -0.012 | [13] 0 | [14] -0.065 | [15] 0.078 | [16] -0.02

FUBP3 (UniProt Q96I24)
inactive: erlotinib -0.023 | [1] 0.003 | [2] 0.04 | [3] 0.007 | [4] -0.009 | [5] -0.141 | [6] -0.033 | [7] -0.038 | [8] 0.003 | IRAK-1-4 Inhibitor I 0.023 | ibrutinib 0.024 | [9] 0.002 | ralimetinib 0.021 | [10] -0.051 | [11] 0.014 | [12] -0.018 | [13] 0.072 | [14] -0.149 | [15] -0.003 | [16] -0.018

DYNC1I2 isoform 5 (UniProt Q13409)
inactive: erlotinib -0.005 | [1] 0.001 | [2] -0.001 | [3] 0.009 | [4] 0 | [5] 0.009 | [6] 0.019 | [7] -0.007 | [8] 0.016 | IRAK-1-4 Inhibitor I 0.018 | ibrutinib 0.022 | [9] -0.021 | ralimetinib 0 | [10] -0.014 | [11] 0.004 | [12] 0.012 | [13] -0.007 | [14] -0.012 | [15] 0.008 | [16] -0.003

FAT2 (UniProt Q9NYQ8)
inactive: erlotinib 0.215 | [1] -0.092 | [2] -0.311 | [3] 0.038 | [4] -0.076 | [5] -0.135 | [6] -0.147 | [7] -0.007 | [8] 0.01 | IRAK-1-4 Inhibitor I -0.016 | ibrutinib 0.01 | [9] 0.057 | ralimetinib -0.156 | [10] -0.123 | [11] -0.314 | [12] -0.019 | [14] 0.166 | [15] 0.038 | [16] -0.023

FBXO45 (UniProt P0C2W1)
Chain of UniProt P0C2W1 (P0C2W1 whole entry, looked up): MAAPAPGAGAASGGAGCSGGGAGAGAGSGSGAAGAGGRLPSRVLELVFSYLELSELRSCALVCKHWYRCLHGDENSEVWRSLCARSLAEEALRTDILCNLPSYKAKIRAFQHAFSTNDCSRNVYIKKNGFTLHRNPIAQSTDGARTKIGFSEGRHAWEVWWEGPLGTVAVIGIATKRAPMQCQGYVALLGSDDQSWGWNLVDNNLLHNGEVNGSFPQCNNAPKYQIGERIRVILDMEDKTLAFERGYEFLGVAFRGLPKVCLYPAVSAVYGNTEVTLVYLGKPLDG
inactive: erlotinib 0.077 | [1] 0.016 | [2] -0.033 | [3] 0.092 | [4] -0.099 | [5] -0.126 | [6] -0.069 | [7] 0.018 | [8] 0.01 | IRAK-1-4 Inhibitor I -0.043 | ibrutinib 0.207 | [9] 0.075 | ralimetinib 0.173 | [10] 0.045 | [11] 0.043 | [12] 0.015 | [14] 0.064 | [15] 0.018 | [16] 0.081

DVL2 (UniProt O14641)
Chain of UniProt O14641 (O14641 whole entry, looked up): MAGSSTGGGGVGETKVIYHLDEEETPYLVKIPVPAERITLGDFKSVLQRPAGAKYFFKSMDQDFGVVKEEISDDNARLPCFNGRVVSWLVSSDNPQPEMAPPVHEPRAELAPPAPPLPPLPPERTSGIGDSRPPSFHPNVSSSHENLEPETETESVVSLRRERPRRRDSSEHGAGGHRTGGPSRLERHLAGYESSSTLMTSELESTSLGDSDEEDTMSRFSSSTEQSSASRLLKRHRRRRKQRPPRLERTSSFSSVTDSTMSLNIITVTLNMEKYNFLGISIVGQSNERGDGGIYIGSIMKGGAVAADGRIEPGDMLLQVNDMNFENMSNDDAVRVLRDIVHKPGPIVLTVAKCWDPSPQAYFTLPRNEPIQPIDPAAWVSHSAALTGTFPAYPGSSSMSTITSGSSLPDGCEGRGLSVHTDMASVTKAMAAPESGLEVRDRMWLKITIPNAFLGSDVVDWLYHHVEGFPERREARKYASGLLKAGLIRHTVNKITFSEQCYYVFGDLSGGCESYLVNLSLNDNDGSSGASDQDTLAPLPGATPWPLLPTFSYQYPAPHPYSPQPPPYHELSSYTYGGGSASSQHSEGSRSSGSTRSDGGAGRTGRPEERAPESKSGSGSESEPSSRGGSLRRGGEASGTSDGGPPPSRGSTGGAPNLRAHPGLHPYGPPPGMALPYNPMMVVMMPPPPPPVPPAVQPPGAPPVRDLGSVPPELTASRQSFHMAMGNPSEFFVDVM
inactive: erlotinib 0.012 | [1] -0.028 | [2] 0.011 | [3] -0.015 | [4] 0.03 | [5] -0.055 | [6] -0.029 | [7] 0.001 | [8] 0.067 | IRAK-1-4 Inhibitor I -0.073 | ibrutinib -0.032 | [9] 0.085 | ralimetinib 0.022 | [10] 0.032 | [11] -0.019 | [12] 0.028 | [13] -0.056 | [14] -0.072 | [15] 0.045 | [16] 0.11

EIF2B5 (UniProt Q13144)
inactive: erlotinib 0.015 | [1] -0.052 | [2] -0.017 | [3] 0.011 | [4] 0.03 | [5] -0.011 | [6] -0.054 | [7] 0.006 | [8] 0.007 | IRAK-1-4 Inhibitor I 0.027 | ibrutinib 0 | [9] 0.008 | ralimetinib 0.027 | [10] -0.018 | [11] 0.008 | [12] -0.019 | [13] 0.012 | [14] -0.031 | [15] 0.008 | [16] 0.02

DST (UniProt Q03001)
inactive: erlotinib 0.025 | [1] -0.035 | [2] 0.046 | [3] -0.03 | [4] -0.042 | [5] 0 | [6] -0.16 | [7] -0.046 | [8] 0 | IRAK-1-4 Inhibitor I 0.04 | ibrutinib 0.007 | [9] -0.031 | ralimetinib -0.034 | [10] -0.098 | [11] 0.021 | [12] -0.052 | [13] -0.054 | [14] 0.049 | [15] 0.063 | [16] -0.046

FBXO38 (UniProt Q6PIJ6)
Chain of UniProt Q6PIJ6 (Q6PIJ6 whole entry, looked up): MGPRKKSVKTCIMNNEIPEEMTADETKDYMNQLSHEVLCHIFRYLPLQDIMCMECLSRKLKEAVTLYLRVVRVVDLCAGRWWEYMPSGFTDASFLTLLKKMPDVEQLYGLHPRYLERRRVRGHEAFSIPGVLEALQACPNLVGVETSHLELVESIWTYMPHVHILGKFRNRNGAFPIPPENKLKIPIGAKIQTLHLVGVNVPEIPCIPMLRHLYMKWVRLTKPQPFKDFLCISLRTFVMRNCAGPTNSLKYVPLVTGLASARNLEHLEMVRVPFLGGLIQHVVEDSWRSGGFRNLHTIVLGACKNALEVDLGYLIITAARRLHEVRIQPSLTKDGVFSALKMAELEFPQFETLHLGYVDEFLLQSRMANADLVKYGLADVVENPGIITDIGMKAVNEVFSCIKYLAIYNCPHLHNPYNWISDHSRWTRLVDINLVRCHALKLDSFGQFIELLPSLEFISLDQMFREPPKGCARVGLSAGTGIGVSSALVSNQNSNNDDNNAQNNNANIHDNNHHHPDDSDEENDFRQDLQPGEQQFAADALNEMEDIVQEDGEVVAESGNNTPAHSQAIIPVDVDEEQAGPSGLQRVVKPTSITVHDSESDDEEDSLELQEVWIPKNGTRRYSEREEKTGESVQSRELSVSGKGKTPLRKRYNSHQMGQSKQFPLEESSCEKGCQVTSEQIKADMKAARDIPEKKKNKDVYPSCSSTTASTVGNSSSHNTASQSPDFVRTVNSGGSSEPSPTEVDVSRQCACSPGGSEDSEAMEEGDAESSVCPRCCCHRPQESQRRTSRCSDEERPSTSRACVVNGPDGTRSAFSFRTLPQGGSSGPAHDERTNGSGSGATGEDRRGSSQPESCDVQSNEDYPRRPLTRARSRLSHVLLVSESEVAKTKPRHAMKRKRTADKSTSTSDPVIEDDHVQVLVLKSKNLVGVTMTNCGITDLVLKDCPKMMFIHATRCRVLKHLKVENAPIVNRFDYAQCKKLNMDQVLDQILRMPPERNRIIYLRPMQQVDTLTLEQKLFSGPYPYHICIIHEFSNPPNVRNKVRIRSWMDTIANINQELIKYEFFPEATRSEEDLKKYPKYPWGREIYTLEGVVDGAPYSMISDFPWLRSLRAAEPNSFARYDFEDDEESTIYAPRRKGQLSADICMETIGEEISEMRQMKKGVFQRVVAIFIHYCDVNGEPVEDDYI
inactive: erlotinib 0.102 | [1] 0.041 | [2] 0.013 | [3] -0.047 | [4] -0.041 | [5] 0.06 | [6] 0.077 | [7] -0.06 | [8] 0.021 | IRAK-1-4 Inhibitor I -0.052 | ibrutinib -0.042 | [9] 0.063 | ralimetinib 0.083 | [10] 0.009 | [11] -0.078 | [12] -0.037 | [13] -0.073 | [14] -0.098 | [15] 0.009 | [16] 0.175

EP300 (UniProt Q09472)
Chain of UniProt Q09472 (Q09472 whole entry, looked up): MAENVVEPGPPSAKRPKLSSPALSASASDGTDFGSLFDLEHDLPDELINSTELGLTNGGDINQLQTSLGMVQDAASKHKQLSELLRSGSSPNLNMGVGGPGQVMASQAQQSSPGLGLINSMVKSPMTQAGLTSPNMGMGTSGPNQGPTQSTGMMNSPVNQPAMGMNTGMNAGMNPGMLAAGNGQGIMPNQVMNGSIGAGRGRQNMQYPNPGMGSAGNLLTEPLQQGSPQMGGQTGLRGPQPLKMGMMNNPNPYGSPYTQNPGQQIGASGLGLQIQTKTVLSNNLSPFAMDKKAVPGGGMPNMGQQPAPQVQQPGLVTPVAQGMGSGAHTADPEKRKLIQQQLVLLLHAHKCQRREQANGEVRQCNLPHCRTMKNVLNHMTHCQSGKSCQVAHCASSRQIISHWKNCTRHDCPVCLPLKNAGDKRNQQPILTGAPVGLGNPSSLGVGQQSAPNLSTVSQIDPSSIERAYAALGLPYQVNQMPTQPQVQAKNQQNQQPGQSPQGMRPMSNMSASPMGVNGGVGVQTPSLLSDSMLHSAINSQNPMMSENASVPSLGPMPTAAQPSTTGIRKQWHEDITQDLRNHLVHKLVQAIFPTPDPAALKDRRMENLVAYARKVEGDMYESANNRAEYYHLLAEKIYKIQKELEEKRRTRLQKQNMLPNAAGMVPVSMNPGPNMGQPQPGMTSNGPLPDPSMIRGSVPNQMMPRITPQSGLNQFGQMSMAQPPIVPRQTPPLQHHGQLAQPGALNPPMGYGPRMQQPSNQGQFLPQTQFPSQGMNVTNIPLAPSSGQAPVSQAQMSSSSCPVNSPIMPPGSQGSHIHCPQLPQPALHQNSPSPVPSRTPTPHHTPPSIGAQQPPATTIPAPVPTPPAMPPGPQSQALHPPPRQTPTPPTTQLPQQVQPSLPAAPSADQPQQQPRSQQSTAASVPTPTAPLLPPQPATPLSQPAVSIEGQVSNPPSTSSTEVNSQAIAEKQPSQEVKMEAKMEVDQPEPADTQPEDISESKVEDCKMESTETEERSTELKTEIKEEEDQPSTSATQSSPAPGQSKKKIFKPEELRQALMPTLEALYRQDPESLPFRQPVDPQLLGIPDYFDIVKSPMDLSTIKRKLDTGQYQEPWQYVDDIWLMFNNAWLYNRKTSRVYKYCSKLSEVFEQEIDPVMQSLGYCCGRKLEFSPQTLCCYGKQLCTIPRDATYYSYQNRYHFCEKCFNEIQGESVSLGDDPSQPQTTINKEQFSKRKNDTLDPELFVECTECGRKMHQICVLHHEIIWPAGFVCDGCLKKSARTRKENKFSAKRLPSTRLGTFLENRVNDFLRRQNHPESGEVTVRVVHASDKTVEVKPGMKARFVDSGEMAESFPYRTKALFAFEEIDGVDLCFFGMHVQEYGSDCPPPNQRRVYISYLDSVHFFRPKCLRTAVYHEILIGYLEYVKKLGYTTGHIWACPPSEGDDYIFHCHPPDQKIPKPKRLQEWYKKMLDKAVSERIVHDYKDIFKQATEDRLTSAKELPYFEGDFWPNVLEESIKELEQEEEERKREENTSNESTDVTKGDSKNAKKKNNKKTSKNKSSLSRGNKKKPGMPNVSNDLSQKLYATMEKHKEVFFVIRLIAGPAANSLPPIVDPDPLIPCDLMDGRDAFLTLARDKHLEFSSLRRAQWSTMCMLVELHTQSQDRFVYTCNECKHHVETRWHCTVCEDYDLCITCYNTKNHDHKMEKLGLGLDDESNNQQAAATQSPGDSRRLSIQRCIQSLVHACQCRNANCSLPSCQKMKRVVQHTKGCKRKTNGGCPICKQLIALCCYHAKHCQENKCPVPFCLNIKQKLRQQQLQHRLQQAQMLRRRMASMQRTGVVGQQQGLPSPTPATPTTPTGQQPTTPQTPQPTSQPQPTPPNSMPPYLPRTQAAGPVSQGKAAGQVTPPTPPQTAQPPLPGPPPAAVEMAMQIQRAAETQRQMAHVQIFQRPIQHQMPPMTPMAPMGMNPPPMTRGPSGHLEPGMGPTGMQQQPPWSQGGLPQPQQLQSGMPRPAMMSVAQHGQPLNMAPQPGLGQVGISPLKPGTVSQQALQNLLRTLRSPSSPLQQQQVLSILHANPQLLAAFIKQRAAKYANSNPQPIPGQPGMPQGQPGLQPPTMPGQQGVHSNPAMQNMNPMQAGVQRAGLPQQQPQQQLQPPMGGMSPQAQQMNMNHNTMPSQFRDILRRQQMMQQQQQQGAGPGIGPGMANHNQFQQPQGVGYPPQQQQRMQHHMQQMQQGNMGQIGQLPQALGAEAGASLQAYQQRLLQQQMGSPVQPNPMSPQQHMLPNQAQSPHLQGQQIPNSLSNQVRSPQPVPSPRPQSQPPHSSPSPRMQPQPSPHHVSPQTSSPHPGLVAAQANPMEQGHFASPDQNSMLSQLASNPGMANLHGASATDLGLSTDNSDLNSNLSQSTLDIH
inactive: erlotinib 0.017 | [1] 0.011 | [2] -0.024 | [3] -0.017 | [4] 0.078 | [5] -0.015 | [6] -0.019 | [7] -0.033 | [8] 0 | IRAK-1-4 Inhibitor I -0.006 | ibrutinib 0.084 | [9] 0.117 | ralimetinib -0.026 | [10] -0.011 | [11] -0.07 | [12] 0.423 | [13] -0.011 | [14] -0.035 | [15] -0.025 | [16] -0.008
